Only a selection was taken, and hits are over-represented in it overall.
RE007 growth inh: less growth of the S. pombe RE007 Vpr strain | S. pombe RE007 Vpr strain, BacTiter-Glo ATP luminescence, 24 h | Potency, µM (series often up to 92.2 µM), hits mostly inhibitors | 0.21% of 360,000 active | AID 651644; active = well fitted falling curve with a large enough effect; inconclusive = small, poorly fitted or top-dose-only effect; inactive = no such curve, though single readings can be large or run the other way; note: nearly all actives have a fitted effect of over 50% in size
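Fission yeast strain RE007, carrying one chromosomally integrated HIV-1 vpr copy, was seeded at OD 0.01 in PMG+AL medium with 23 nL pinned compound. After 24 h at 30 °C and 99% humidity, viability was read by BacTiter-Glo luminescence.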
FBPA Giardia inh: blocks Giardia fructose-bisphosphate aldolase activity; A8B2U2; purified Giardia FBPA; Potency, µM (highest dose often 59.6 µM), hits mostly inhibitors; 0.71% of 290,000 active; AID 2451; note: nearly all actives have a fitted effect of over 55% in size
Target sequence (A8B2U2 whole entry, looked up): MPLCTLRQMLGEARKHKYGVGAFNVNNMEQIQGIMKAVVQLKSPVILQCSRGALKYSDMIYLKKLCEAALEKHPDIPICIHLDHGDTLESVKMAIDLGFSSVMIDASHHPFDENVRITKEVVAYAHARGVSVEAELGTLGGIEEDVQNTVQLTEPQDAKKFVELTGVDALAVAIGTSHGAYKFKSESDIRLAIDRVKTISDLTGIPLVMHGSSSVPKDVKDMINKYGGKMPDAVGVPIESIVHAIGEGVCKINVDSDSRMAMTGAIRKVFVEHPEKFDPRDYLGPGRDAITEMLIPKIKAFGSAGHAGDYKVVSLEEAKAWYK
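40 nM FBPA preincubated 10 min at RT with compound (up to 57.5 uM final), then substrate plus GAPDH/TPI/NAD/arsenate coupling and diaphorase/resazurin added. Fluorescence read after 20 min at RT, 525/598 nm.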
LmPK inhibitor: blocks Leishmania mexicana pyruvate kinase activity; purified LmPK, Kinase-Glo ATP luminescence, 1 h; Potency, µM (series often up to 57.5 µM), most hits filed as inhibitors; 0.37% of 290,000 active
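In 50 mM imidazole pH 7.2 with 7 mM MgCl2, LmPK (0.1 nM) turned over PEP (0.5 mM) and ADP (0.1 mM) for 1 h at room temperature. Luciferase read-out of ATP.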
Tb PYK inh: inhibitors of Trypanosoma brucei pyruvate kinase. Q57TT1. TbPYK enzyme, Kinase-Glo Plus ATP luminescence, 45 min. Potency, µM (titrated, usually from 76.8 µM), usual class: inhibitors. 0.12% of 410,000 active. AID 624173; note: nearly all actives have a fitted effect of over 50% in size
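Activity of T. brucei pyruvate kinase was followed by Kinase-Glo Plus luminescence after the enzyme reacted 45 min at room temperature with 130 uM ADP (final) and substrate. Test compounds were added before ADP at multiple concentrations.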
Cycloheximide cs: counter-screen for Shiga toxin inhibitors: cycloheximide protein synthesis inhibition; cell reporter, cycloheximide protein synthesis inhibition counterscreen; max response, %; 12% of 300,000 active; in the data active = max response mostly above about 13%, no sharp cut-off; inactive = mostly below about 14%; note: read at 38.3 µM for the half of the compounds with a filed dose
Shiga toxin inh: Shiga toxin inhibition; Vero cells, Shiga toxin protein synthesis inhibition reporter; inhibition, % at 38.7 µM; 9.2% of 290,000 active; AID 2315; in the data active = inhibition mostly above about 28%, no sharp cut-off; inactive = mostly below about 43%
Numbers stand for hits; [ ] = another dose, or the depositor's remark. Unless noted, calls come from the whole dose curve; as a rule, active = well fitted curve in the direction sought with a large enough effect; inconclusive = small, poorly fitted or top-dose-only effect, or another doubt; inactive = no such curve, though single readings can be large; an effect the other way counts as inactive or inconclusive.

For c1ccc(-c2noc(CC3CCCCC3)n2)cc1 the results were RE007 growth inh inactive, FBPA Giardia inh inactive, LmPK inhibitor inactive, Tb PYK inh inactive, Cycloheximide cs 31 and Shiga toxin inh 48.
CCc1ccc(-c2nnn(CCC#N)n2)cc1 was read as RE007 growth inh inactive, FBPA Giardia inh inactive, LmPK inhibitor inactive, Tb PYK inh inactive, Cycloheximide cs 29.5 and Shiga toxin inh 39.5.
For CC1=NN(c2ccc(Cl)cc2)C(=O)C1 the results were RE007 growth inh inactive, FBPA Giardia inh inactive, LmPK inhibitor inactive, Tb PYK inh inactive, Cycloheximide cs inactive and Shiga toxin inh inactive.
Screening c1ccc(-c2cn3nc4c(nc3n2)CCCC4)cc1 returned RE007 growth inh inconclusive, FBPA Giardia inh inconclusive, LmPK inhibitor inactive, Tb PYK inh inconclusive, Cycloheximide cs inactive and Shiga toxin inh inactive.
For COC(=O)Cc1c(C)c2ccc(OC3CCCCC3=O)cc2oc1=O (configuration not stated) the results were RE007 growth inh inactive, FBPA Giardia inh inactive, LmPK inhibitor inactive, Tb PYK inh inactive, Cycloheximide cs 39 and Shiga toxin inh 30.
For COC(=O)C1=NN(C(=O)c2cccc(Br)c2)C(O)(c2ccc(Cl)cc2)C1 (configuration not stated) the results were RE007 growth inh inactive, FBPA Giardia inh inactive, LmPK inhibitor inactive, Tb PYK inh inactive, Cycloheximide cs inactive and Shiga toxin inh inactive.
CCCCCCCCCCCCCC(=O)OC(C)C was read as Tb PYK inh inactive.
For c1ccc(CSCc2ccccc2)cc1 the results were RE007 growth inh inactive and Tb PYK inh inactive.
For O=C(Nc1ccc2nc(-c3ccco3)[nH]c2c1)c1ccco1 the results were RE007 growth inh inactive, FBPA Giardia inh inactive, LmPK inhibitor inactive, Tb PYK inh inactive, Cycloheximide cs 33 and Shiga toxin inh 45.
Screening CCOc1ccc(C(=O)c2nc3c(n2O)CCCC3)cc1 returned RE007 growth inh inactive, FBPA Giardia inh inactive, LmPK inhibitor inactive, Tb PYK inh inactive, Cycloheximide cs 23 and Shiga toxin inh inactive.
Cn1cccc1C(=O)Nc1nc(-c2ccccn2)cs1 was read as RE007 growth inh inconclusive, FBPA Giardia inh inconclusive, LmPK inhibitor inconclusive, Tb PYK inh inconclusive, Cycloheximide cs 51.1 and Shiga toxin inh 83.5.
Screening CCCN1CCN(c2ncc3c(n2)CCN(Cc2ccc(OC)c(OC)c2OC)C3)CC1 returned Tb PYK inh inactive.
For COc1ccc(OCCCC(=O)OC(C)C(=O)Nc2cccc(C(C)=O)c2)cc1 (configuration not stated) the results were RE007 growth inh inactive, LmPK inhibitor inactive, Tb PYK inh inactive, Cycloheximide cs 15 and Shiga toxin inh inactive.
Clc1ccc(-c2nnc(CCc3ccccc3)o2)c(Cl)c1 was read as RE007 growth inh inactive, FBPA Giardia inh inactive, LmPK inhibitor inactive, Tb PYK inh inactive, Cycloheximide cs 41.5 and Shiga toxin inh 89.6.
Screening Cc1ccc(CN2COc3c(Cl)cc4c(-c5ccccc5)cc(=O)oc4c3C2)cc1 returned Tb PYK inh inactive.
Screening COc1ccc2c(c1)O[C@@H](c1ccc3c(c1)OCO3)[C@H](OC(=O)N[C@H](C)C1CCCCC1)C2=O returned FBPA Giardia inh inactive.
CC#CCN1c2ccccc2[C@]23C[C@@H](C(=O)OC)N(C(=O)COCc4ccccc4)C2=NC(C(=O)OC)=C(C(=O)OC)[C@H]13 was read as FBPA Giardia inh inactive[12.9 µM] and LmPK inhibitor inactive[11.5 µM].
For O=C(CSc1ncn(-c2ccccc2)n1)c1cccs1 the results were RE007 growth inh inactive, FBPA Giardia inh inactive, LmPK inhibitor inactive, Tb PYK inh inactive, Cycloheximide cs 63.5 and Shiga toxin inh 88.4.
`O=C(N/N=C/c1ccc(OCC(=O)N2CCCCC2)cc1)c1ccccc1` gave RE007 growth inh inactive, FBPA Giardia inh inactive, LmPK inhibitor inactive, Tb PYK inh inactive, Cycloheximide cs 30.2 and Shiga toxin inh inactive.
Screening O=C(CNC(=O)c1ccccc1)c1ccccc1 returned RE007 growth inh inactive and Tb PYK inh inactive.
Screening Nc1[nH]n(-c2ccccc2)c(=O)c1N=Nc1ccc2c(c1)OCO2 returned RE007 growth inh inactive, FBPA Giardia inh inactive, LmPK inhibitor inactive, Tb PYK inh inactive, Cycloheximide cs 36 and Shiga toxin inh 121.
COCc1cc(C)nc(N/N=C/c2ccc(-c3cc(C(=O)O)ccc3Cl)o2)c1C#N was read as FBPA Giardia inh inactive, LmPK inhibitor inactive, Cycloheximide cs inactive and Shiga toxin inh inactive.
For Cc1ccc(S(=O)(=O)Cc2cc(F)c([N+](=O)[O-])cc2[N+](=O)[O-])cc1 the results were RE007 growth inh inconclusive, FBPA Giardia inh inactive, LmPK inhibitor inactive, Tb PYK inh inactive, Cycloheximide cs 22 and Shiga toxin inh 46.
Screening N/C(=N\OC(=O)CC1CCCCC1)c1cccc(Br)c1 returned RE007 growth inh inactive, LmPK inhibitor inactive, Tb PYK inh inactive, Cycloheximide cs 44 and Shiga toxin inh 55.
For CCc1nn2c(=O)c(S(=O)(=O)Nc3ccc(C)c(C)c3)c(C)nc2s1 the results were Tb PYK inh inactive.
CCOC(=O)NC(=O)c1cn(Nc2ccccc2)c(=O)[nH]c1=O was read as RE007 growth inh inactive, FBPA Giardia inh inactive, LmPK inhibitor inactive, Tb PYK inh inactive, Cycloheximide cs inactive and Shiga toxin inh inactive.
COC(=O)Cc1ccc(OC2(C)CCN(Cc3ccc(-c4ccccn4)cc3)C2)cc1 (configuration not stated) was read as RE007 growth inh inactive and Tb PYK inh inactive.
For Cc1ccc(S(=O)(=O)NN=C2C3CC4CC(C3)CC2C4)cc1[N+](=O)[O-] the results were RE007 growth inh inactive, FBPA Giardia inh inactive, LmPK inhibitor inactive, Tb PYK inh inactive, Cycloheximide cs inactive and Shiga toxin inh inactive.
For O=[N+]([O-])c1ccc(C=NNc2ccccc2)cc1 the results were RE007 growth inh inactive and Tb PYK inh inactive.
For Nc1nnnn1CC(=O)N/N=C/c1cccs1 the results were RE007 growth inh inactive, FBPA Giardia inh inactive, LmPK inhibitor inactive, Tb PYK inh inactive, Cycloheximide cs 17 and Shiga toxin inh inactive.
